Results from PubChem BioAssay (Tox21).
The source made the active and inactive calls. The call rests on the fitted dose curve; in most records, active means well fitted curve in the direction sought with a large enough effect in the repeat runs; inconclusive means weak or mixed curves; inactive means flat fitted curve, though single readings scatter.

Assay: qHTS assay to test for compound auto fluorescence at 590 nm (red) in HEK293 cell free culture (AID 720683)
Details: cell-free medium autofluorescence, Ex540/Em590 red; series mostly up to 91.3 µM
Text: U.S. Tox21 Program National Center for Advancing Translational Sciences [NCATS] NIH Chemical Genomics Center [NCGC] U.S. Environmental Protection Agency [EPA] National Institutes of Environmental Health Sciences [NIEHS] National Toxicology Program [NTP] U.S. Food and Drug Administration [FDA] Tox21 Assay Overview: Compound auto fluorescence often interferes with screening of the compound library against various biological targets and signaling pathways. Some of these compounds may have fluorophoric properties. Such properties may interfere with the assay outputs resulting in false positives and/or negatives. To decrease such complications and ensure the compound activities are relevant in terms of biological response, the Tox21 10K compound library was screened for auto fluorescence. From the fluorophores used as reporter signals in our screening assays, the auto fluorescence equivalencies of compounds against three fluorophores have been evaluated: Triamterene, Fluorescein and Rose Bengal sodium for blue, green and red fluorescence, respectively. The fluorescence intensities were measured using Excitation/Emission wavelengths at 405/460nm, 485/535nm and 540/590nm for blue, green and red labels, respectively. This assay includes the red fluorescence data.
Tox21 Assay Protocol Summary: 5 uL of culture medium (DMEM containing 10% FBS) per well was dispensed into black wall/clear bottom 1536-well plates using a Multidrop Combi Dispenser (ThermoFisher Scientific, Waltham, MA). After 23 nL compound or DMSO vehicle was transferred into assay plate by a pintool work station (Kalypsys, San Diego, CA), fluorescence intensities in the assay plates were measured by an Envision (PerkinElmer, Shelton, CT) plate reader using three labels for measuring blue, green and red fluorescence at […] 460, 535 and 590nm respectively.

SMILES	outcome
CCNc1nc(Cl)nc(NCC)n1	inactive
O=C(O)C(Cl)(Cl)Cl	inactive
CCn1cc[n+](C)c1C	inactive
CCCCn1cc[n+](C)c1C	inactive
O=c1[nH]c(=O)n(Cl)c(=O)n1Cl	inactive
CCCCCCCCCCCCCCCCn1cc[n+](C)c1	inactive
CCCCCC[n+]1ccccc1	inactive
CC[N+](CC)(CC)CC	inactive
O=S(=O)(O)O	inactive
CCCCCCCCCCCCOS(=O)(=O)O	inactive
O=C(O)c1nc(Cl)ccc1Cl	inactive
COc1ccccc1N	inactive
C[N+](C)(C)Cc1ccccc1	inactive
CCCCCCCCCCCC(=O)O	inactive
CN(C)[C@@H]1C(=O)C(C(N)=O)=C(O)[C@@]2(O)C(=O)C3=C(O)c4c(O)cccc4[C@@](C)(O)[C@H]3[C@H](O)[C@@H]12	inactive
CCCCCCCCn1cc[n+](C)c1	inactive
CCCCCCn1cc[n+](C)c1	inactive
Nc1ccccc1	inactive
O=C(O)CCl	inactive
COCC(=O)N(c1c(C)cccc1C)C(C)C(=O)OC (stereo not given)	inactive

SMILES	outcome
Nc1ccc(-c2ccc(N)c(Cl)c2)cc1Cl	inactive
N#CS	inactive
CCCC[n+]1ccccc1C	inactive
CCC[N+]1(C)CCCC1	inactive
CCCCCCCCCCCCCC[P+](CCCCCC)(CCCCCC)CCCCCC	inactive
O=P1(N(CCCl)CCCl)NCCCO1 (stereo not given)	inactive
CC(=O)[O][Hg][c]1ccccc1	inactive
CCC(=O)C(CC(C)N(C)C)(c1ccccc1)c1ccccc1 (stereo not given)	inactive
CCC[N+]1(C)CCCCC1	inactive
COP(=O)(OC)C(O)C(Cl)(Cl)Cl (stereo not given)	inactive
O=[N+]([O-])O	inactive
CCCC[N+]1(C)CCCC1	inactive
COP(=O)(OC)OC=C(Cl)Cl	inactive
O=C(O)COc1ccc(Cl)cc1Cl	inactive
COc1ccc(N)cc1	inactive
C=CCOC(Cn1ccnc1)c1ccc(Cl)cc1Cl (stereo not given)	inactive
O=C(O)C(Cl)Cl	inactive
CNC	inactive
Cc1cc(Cl)ccc1N	inactive
CCCC[n+]1ccc(C)cc1	inactive
